Source: PubChem BioAssay (NCATS)
Inconclusive results are not listed. The source made the active and inactive calls. Unless noted, calls follow the shape of the dose curve; as a rule, active = well fitted curve in the direction sought with a large enough effect; inconclusive = small, poorly fitted or top-dose-only effect, or another doubt; inactive = no such curve, though single readings can be large; an effect the other way counts as inactive or inconclusive.

Tests used:
[1] = qHTS Assay for Identifying Gametocytocidal Compounds (AID 743244); also: potency is read from the fitted curve at half-maximal effect;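 as to max response: % is scaled to controls: 0 for no effect and ±100 for the full control effect; actives lower the fluorescent signal which means gametocytes are killed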; details: P. falciparum 3D7 stage III-V gametocytes, alamarBlue, 72 h; max response: stronger effect = lower value
In short: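 A resazurin-based viability read-out was applied to mature P. falciparum gametocytes: 72 h compound treatment, then 24 h dye incubation, with falling fluorescence signalling gametocytocidal effect.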

[2] = qHTS profiling for inhibitors of Plasmodium falciparum (3D7) proliferation (AID 743322; call rule not given here;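 also: infected erythrocytes exposed to compound for 72 h before lysis; 100% = DMSO vehicle wells and 0% = 0.29 µM artemisinin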); details: P. falciparum 3D7 proliferation; at 28.7 µM (top of the series) unless noted
In short: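 Erythrocytes infected with P. falciparum (0.3% parasitemia, 2.5% hematocrit) incubated with compounds 72 h at 37 C, 5% CO2. Lysis with saponin/Triton buffer containing SYBR Green I, overnight at room temperature in the dark; DNA fluorescence (485/535 nm) normalised to 0.29 uM artemisinin and DMSO.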

[3] = qHTS profiling for inhibitors of Plasmodium falciparum (DD2) proliferation (AID 743323; call rule not given here); details: lower = more inhibition; at 28.7 µM (top of the series) unless noted
In short: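 Parasite DNA quantified by SYBR Green fluorescence (ex 485, em 535 nm) after saponin/Triton lysis and overnight dark incubation. Cultures: 0.3% parasitemia, 2.5% hematocrit, 72 h, 37 C; data scaled between DMSO and 0.29 uM artemisinin.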

[4] = target: Tyrosine-protein kinase Yes (Homo sapiens) (UniProt P07947); assay: qHTS for small molecule inhibitors of Yes1 kinase: Primary Screen (AID 686947); details: Yes1 kinase biochemical qHTS inhibition; series mostly up to 76.9 µM;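 also: plate controls were DMSO with enzyme for no effect and no-enzyme DMSO wells for full effect; nearly all actives have a fitted effect of over 60% in size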
Sequence of Tyrosine-protein kinase Yes (Homo sapiens) (P07947 whole entry, looked up): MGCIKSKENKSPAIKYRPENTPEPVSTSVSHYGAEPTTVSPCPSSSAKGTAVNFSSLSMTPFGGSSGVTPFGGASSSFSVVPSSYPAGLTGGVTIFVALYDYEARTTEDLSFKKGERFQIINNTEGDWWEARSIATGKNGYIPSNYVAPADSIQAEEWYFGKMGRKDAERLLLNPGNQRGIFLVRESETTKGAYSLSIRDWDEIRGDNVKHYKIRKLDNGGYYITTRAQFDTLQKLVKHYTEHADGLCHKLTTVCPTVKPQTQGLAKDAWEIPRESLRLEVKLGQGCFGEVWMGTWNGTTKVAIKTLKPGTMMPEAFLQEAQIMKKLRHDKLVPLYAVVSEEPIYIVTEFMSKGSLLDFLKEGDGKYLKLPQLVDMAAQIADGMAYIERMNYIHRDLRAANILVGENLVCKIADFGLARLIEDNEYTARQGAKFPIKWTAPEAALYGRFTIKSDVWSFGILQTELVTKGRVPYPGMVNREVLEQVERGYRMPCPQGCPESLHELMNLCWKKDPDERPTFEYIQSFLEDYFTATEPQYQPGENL
In short: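 ADP-Glo luminescence readout; final 4 nM Yes1, 0.1 mM ATP, 0.3 mg/mL poly(E4Y), Tris pH 7.5, MgCl2, DTT, Brij-35. 20 min compound preincubation, 60 min reaction at RT. Normalized to DMSO wells with and without enzyme.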

[5] = qHTS for small molecule inhibitors of Yes1 kinase: Counter Assay (AID 686950); details: series mostly up to 76.9 µM;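 also: no kinase present so only ADP-Glo detection of a fixed ADP amount is tested; luminescence from ADP-Glo reporting ADP in a fixed ATP and ADP mixture; 0% = DMSO wells with ATP plus ADP and -100% = ATP-only wells without ADP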
In short: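 Enzyme-free detection counter-screen: compounds preincubated 20 min in buffer, then 0.08 mM ATP plus 0.02 mM ADP added for 60 min at room temperature; ADP-Glo luminescence. Buffer 50 mM Tris pH 7.5, 10 mM MgCl2, 150 mM NaCl; normalized to ATP+ADP and ATP-only controls.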

[6] = qHTS for compounds that reverse cellular toxicity of Amyloid beta (A-beta) peptide in yeast: LOPAC Validation Assay (AID 720559); details: yeast expressing A-beta; series mostly up to 46.1 µM;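 also: plate controls were DMSO for no effect and equimolar ferric chloride plus clioquinol rescue for full effect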
In short: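 Medium dispensed, compounds pinned, A-beta yeast suspension added; plates held at 30 C for 48 hr; absorbance measured at 600 nm to gauge growth; values scaled between DMSO and FeCl3/clioquinol (equimolar) controls.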

[7] = qHTS for Activators of Parkin Expression: LOPAC Validation Assay (NLuc Reporter) (AID 720572); details: Parkin promoter NanoLuc reporter cells, luminescence, percent of positive control, DMSO as zero; series mostly up to 46.1 µM
In short: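 Neuronal cells with a Parkin promoter-driven FLuc/NLuc coincidence reporter were treated 24 h at 37 C in 7-point dose response (LOPAC). NLuc luminescence read after FLuc; signals normalized to DMSO and positive control (100%).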

[8] = qHTS for Activators of Parkin Expression: LOPAC Validation Assay (FLuc Reporter) (AID 720573); details: Cell line, PRKN promoter firefly luciferase reporter, vehicle wells = 0, positive control = 100%; series mostly up to 46.1 µM
In short: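 Cells seeded, 24 h; compounds pinned, 7-pt dose response; 24 h at 37 C/5% CO2; volume reduced; FLuc reagent 10 min RT; luminescence read. Normalization: DMSO = 0, positive control = 100%.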

[9] = target: T1, Hexokinase-4 (Homo sapiens) + Glucokinase regulatory protein (Homo sapiens) (UniProt P35557+Q14397); assay: qHTS assay for inhibitors of recombinant human GCK-GKRP interaction: Diaphorase-coupled assay (AID 743205); details: G6PDH/diaphorase resorufin fluorescence; series mostly up to 57.5 µM
T1 sequence (P35557 whole entry, looked up): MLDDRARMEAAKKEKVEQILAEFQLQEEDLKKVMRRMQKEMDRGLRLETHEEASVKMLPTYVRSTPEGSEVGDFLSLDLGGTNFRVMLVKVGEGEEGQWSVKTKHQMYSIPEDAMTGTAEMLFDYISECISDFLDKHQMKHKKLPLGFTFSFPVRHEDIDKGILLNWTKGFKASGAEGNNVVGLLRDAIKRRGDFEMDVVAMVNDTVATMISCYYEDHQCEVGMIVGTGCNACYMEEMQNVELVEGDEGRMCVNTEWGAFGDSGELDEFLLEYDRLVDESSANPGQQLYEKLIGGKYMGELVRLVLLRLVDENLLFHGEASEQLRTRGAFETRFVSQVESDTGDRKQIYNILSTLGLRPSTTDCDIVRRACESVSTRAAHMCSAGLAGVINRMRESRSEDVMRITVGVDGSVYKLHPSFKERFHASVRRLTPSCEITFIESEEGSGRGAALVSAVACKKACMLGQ
T1 sequence (Q14397 whole entry, looked up): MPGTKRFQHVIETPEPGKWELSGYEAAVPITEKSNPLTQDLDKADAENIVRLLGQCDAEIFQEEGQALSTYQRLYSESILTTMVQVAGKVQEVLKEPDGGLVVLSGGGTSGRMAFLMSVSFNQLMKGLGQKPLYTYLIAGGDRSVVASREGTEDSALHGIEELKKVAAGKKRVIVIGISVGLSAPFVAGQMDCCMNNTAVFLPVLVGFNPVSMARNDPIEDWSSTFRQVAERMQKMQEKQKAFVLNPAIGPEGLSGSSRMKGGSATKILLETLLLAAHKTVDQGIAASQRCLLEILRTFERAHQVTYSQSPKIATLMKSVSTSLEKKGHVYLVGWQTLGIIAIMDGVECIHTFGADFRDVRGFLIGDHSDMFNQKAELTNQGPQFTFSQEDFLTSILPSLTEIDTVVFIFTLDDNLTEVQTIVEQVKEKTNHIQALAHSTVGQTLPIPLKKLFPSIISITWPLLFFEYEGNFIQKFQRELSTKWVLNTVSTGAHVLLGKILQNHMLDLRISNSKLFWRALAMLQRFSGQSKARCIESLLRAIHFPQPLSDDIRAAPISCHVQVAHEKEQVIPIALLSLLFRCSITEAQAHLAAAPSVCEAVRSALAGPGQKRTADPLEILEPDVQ
In short: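 25 mM Hepes pH 7.6, 5 mM glucose, 0.4 mM ATP, 4 U/ml G6PDH; 10 nM each GST-GCK/FLAG-GKRP. Kinetic fluorescence read, 1/min × 30 min. Normalized: DMSO ± enzyme = max/min.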

[10] = target: T1, Hexokinase-4 (Homo sapiens) + Glucokinase regulatory protein (Homo sapiens); assay: qHTS assay for inhibitors of recombinant human GCK-GKRP interaction: ADP-Glo assay (AID 743206); details: ADP-Glo luminescence, 60 min, 0% = vehicle-only wells with enzyme present; series mostly up to 76.9 µM;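 also: plate controls were DMSO plus enzyme for no effect and no enzyme for full effect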
In short: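 GST-GCK and FLAG-GKRP (15 nM each in the dispensed mix, with 2 uM S6P) react with 0.4 mM ATP and 5 mM glucose (final) in Hepes pH 7.6 for 60 min at room temperature. ADP is measured by ADP-Glo luminescence.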

[11] = target: T1, Hexokinase-4 (Homo sapiens) + Glucokinase regulatory protein (Homo sapiens); assay: qHTS assay for inhibitors of recombinant human GCK-GKRP interaction: HTRF assay (AID 743207); details: recombinant GCK-GKRP HTRF binding, 60 min, with sorbitol-6-phosphate; series mostly up to 57.5 µM;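 also: 0% = DMSO with GCK present and -100% = DMSO wells lacking GCK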
In short: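 5 nM GST-GCK + 5 nM FLAG-GKRP + 2 uM S6P, pH 7.1 buffer (25 mM Hepes, 2 mM MgCl2, 25 mM KCl, 1 mM DTT, Tween/BSA); pin-transferred cpd; anti-FLAG XL665/anti-GST K; 60 min RT; HTRF.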

SMILES: Clc1ccc(COC(Cn2ccnc2)c2ccc(Cl)cc2Cl)c(Cl)c1 (stereo not given)
- Potency [1]: 4480 nM (active)
- remaining parasite growth % (stronger effect = lower value) [2]: -0.257%
- activity, percent of control [3]: -0.374%

SMILES: Cc1nn(Cc2ccccc2Cl)c(C)c1CN(C)CC(O)COc1ccc(Cl)cc1 (stereo not given)
- Potency [4]: inactive
- outcome [5]: inactive
- remaining parasite growth % (stronger effect = lower value) [2]: 29.8%
- activity, percent of control [3]: 18.1%

SMILES: CC(C)(CO)[C@@H](O)C(=O)NCCC(=O)O
- max response [1]: -8.71% (inactive)

SMILES: NS(=O)(=O)c1cc(Cl)c(Cl)c(S(N)(=O)=O)c1
- max response [1]: -4.73% (inactive)

SMILES: CN(C)CCN(Cc1ccc(Cl)cc1)c1ccccn1
- max response [1]: 18.2% (inactive)

SMILES: CC(C)CNc1ccnc(NCc2csc(-c3ccccc3)n2)n1
- remaining parasite growth % (stronger effect = lower value) [2]: 3.03%
- activity, percent of control [3]: 6.76%

SMILES: C=C[C@@H]1CN2CCC1C[C@@H]2C(O)c1ccnc2ccc(OC)cc12 (stereo not given in full)
- remaining parasite growth % (stronger effect = lower value) [2]: 2.76%
- activity, percent of control [3]: 2.53%

SMILES: N#Cc1c(N(CC(=O)O)CC(=O)O)sc(C(=O)O)c1CC(=O)O
- max response [1]: -8.64% (inactive)

SMILES: CN(C)CCOc1ccc(-c2nc(-c3ccc4c(c3)CCC4=NO)c(-c3ccncc3)[nH]2)cc1
- outcome [5]: inactive

SMILES: COc1cc([C@@H]2c3cc4c(cc3[C@@H](O[C@@H]3O[C@@H]5CO[C@@H](C)O[C@@H]5[C@H](O)[C@@H]3O)[C@H]3COC(=O)[C@H]23)OCO4)cc(OC)c1O
- remaining parasite growth % (stronger effect = lower value) [2]: 51.5% [at 9.63 µM]
- activity, percent of control [3]: 47.3% [at 9.63 µM]

SMILES: CC[C@H](C)C(=O)O[C@H]1C[C@H](O)C=C2C=C[C@H](C)[C@H](CC[C@@H](O)C[C@@H](O)CC(=O)O)[C@H]21
- max response [1]: -1.33% (inactive)

SMILES: C=CCc1cccc(C=NNC(=O)CN2CCN(Cc3ccccc3)CC2)c1O
- outcome [6]: inactive
- outcome [7]: inactive
- outcome [8]: inactive
- outcome [9]: inactive
- outcome [10]: inactive
- outcome [11]: inactive

SMILES: O=C(Nc1cccc2c(=O)cc(-c3nn[nH]n3)oc12)c1ccc(OCCCCc2ccccc2)cc1
- max response [1]: 38.4% (inactive)

SMILES: CCNC(=O)c1noc(-c2cc(C(C)C)c(O)cc2O)c1-c1ccc(CN2CCOCC2)cc1
- outcome [5]: inactive
- Potency [1]: 46.9 nM (active)
- remaining parasite growth % (stronger effect = lower value) [2]: 0.155%
- activity, percent of control [3]: 0.689%
